Pf growth 96h = P. falciparum growth inhibition at 96 hour, primary screen for plastid delayed-death inhibitors | P. falciparum luciferase reporter growth, 96 h | Potency, µM (top dose mostly 28.7 µM), without a hit: at the highest dose activity change, negative = inhibition, usual class: inhibitors | actives 6.9% (n = 320,000); also: potency is read from the fitted curve at half-maximal effect; % is scaled to controls: 0 for no effect and ±100 for the full control effect
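Plates of compound plus infected erythrocytes (2% hematocrit, 0.05% parasitemia final) incubate 96 hours, 37 C, 5% CO2. Detection reagent added; reduced luminescence from the parasites' luciferase reporter flags inhibition.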
Pf growth 48h = P. falciparum growth inhibition at 48 hours (one generation); actives 5.9% (n = 310,000); P. falciparum luciferase growth in erythrocytes, 48 h; AID 504832; Potency, µM (top dose mostly 28.7 µM), inactives show top-dose activity change, negative = inhibition, usual class: inhibitors; also: potency is read from the fitted curve at half-maximal effect; % is scaled to controls: 0 for no effect and ±100 for the full control effect
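Cell-based growth assay: transgenic P. falciparum expressing firefly luciferase, cultured in red cells within RPMI 1640 containing 0.5% w/v Albumax, 24 mM bicarbonate and gentamycin. A drop in luciferase activity indicates inhibition.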
HCMV antiviral = inhibitors of human cytomegalovirus; HFF cells, HCMV-luciferase reporter, 72 h; hits give low values; activity change, negative = inhibition, % at 57.5 µM; actives 4.5% (n = 410,000); AID 1259415; in the data active = activity change below about -60%; inconclusive = no clear call, values can overlap the other calls; inactive = above about -39%; also: % is scaled to controls: 0 for no effect and ±100 for the full control effect
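Human foreskin fibroblasts infected with luciferase-reporter HCMV at MOI 1 PFU/cell, compounds at two doses. Luciferase measured 72 h post infection; normalized to buffer-only basal and Salinomycin (10uM) controls.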
HCV inh = inhibitors of hepatitis C virus infection; Potency, µM (top dose mostly 41.8 µM), without a hit: at the highest dose activity change, negative = inhibition, actives largely listed as inhibitors; actives 3.4% (n = 340,000); Huh7.5.1 HCVcc-Cre infection, luciferase reporter, 44 h; also: potency is read from the fitted curve at half-maximal effect; % is scaled to controls: 0 for no effect and ±100 for the full control effect
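1,000 cells/well; 4 h culture; + compound; + HCVcc-Cre (~0.5 moi); 44 h; luciferase substrate, RT 15 min; read 15 sec.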
Sm TGR block = inhibitors of Schistosoma mansoni thioredoxin glutathione reductase. Potency, µM (series often up to 114 µM), inactives show at the highest dose activity change, negative = inhibition, actives largely listed as inhibitors. purified TGR, DTNB reduction, TNB absorbance 405 nm. Q962Y6. AID 485364. actives 3% (n = 360,000); also: potency is read from the fitted curve at half-maximal effect; % is scaled to controls: 0 for no effect and ±100 for the full control effect; nearly all actives have a fitted effect of over 60% in size
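First, TGR (20 nM dispensed) and NADPH were mixed with compound. Second, a 15 min room-temperature incubation followed. Third, further NADPH and then DTNB were added to start the reaction. Finally, TNB absorbance was monitored kinetically.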
SARS PLP yeast = SARS-CoV PLP inhibition in yeast | S. cerevisiae expressing SARS-CoV PLpro, growth rescue | Potency, µM (series often up to 32.9 µM), inactives show top-dose activity, positive = growth rescue, actives largely listed as activators | actives 0.19% (n = 330,000); calls by dose curve; also: potency is read from the fitted curve at half-maximal effect; 0% is about no effect; nearly all actives have a fitted effect of over 55% in size
An asterisk follows results filed as active; u = inconclusive; x = no result shown; + = active, no number. Only some compounds are listed: those with a hit (about 15% of all), similar ones and a draw of the others. Unless noted, calls follow the shape of the dose curve; as a rule, active = well fitted curve in the direction sought with a large enough effect; inconclusive = small, poorly fitted or top-dose-only effect, or another doubt; inactive = no such curve, though single readings can be large; an effect the other way counts as inactive or inconclusive.

SMILES	Pf growth 96h	Pf growth 48h	HCMV antiviral	HCV inh	Sm TGR block	SARS PLP yeast
Cc1cccc(NC(=O)c2cccc(N3C(=O)C4C5C=CC(C6CC56)C4C3=O)c2)c1 (stereo not drawn)	u	16%	2	11µM*	-21%	1%
COc1ccc(C(=O)NC2CCCCCC2)cc1OC1CCN(C(C)=O)CC1	u	3%	51	-12%	-1%	-4%
Cc1ccc(C(=O)O/N=C(\N)Cc2cccc3ccccc23)cc1	22%	1.9µM*	47	-6%	-6%	-10%
COc1ccc(-n2c(CN3CCC(C)CC3)nc3ccc([N+](=O)[O-])cc3c2=O)c(OC)c1	-12%	-37%	-13	-9%	u	2%
CON(C)C(=O)/C=C/[C@H](CC1CCCC1)NC(=O)C(F)(F)F	x	x	-10	x	x	x
CCC[C@H]1[C@H](N(C)Cc2cccs2)CC[C@@]23CCCN2C(=O)CCC[C@@H]13	x	x	-5	x	x	x
COc1cccc(-c2csc(N3CCN(C(=O)Nc4ccc(Cl)cc4)CC3)n2)c1	25%	u	u	11µM*	0%	-4%
CCCCS(=O)(=O)c1oc(-c2ccc(F)cc2)nc1S(=O)(=O)c1ccccc1	x	x	-99*	x	0%	x
Cc1ccc2cccc(NC(=S)NC(=O)c3ccn(C)n3)c2n1	-29%	u	78	32µM*	-8%	51%
COc1cc(/C=C2/SC(=S)N(CCC(=O)Nc3cccnc3)C2=O)cc(OC)c1OC	x	x	32	x	x	x
Cc1ccc(C)c(N2CCN(C(=O)C3CCN(S(=O)(=O)c4cn(C)cn4)CC3)CC2)c1	x	x	-20	x	0%	x
Nc1c(C(=O)CSc2nc3ccccc3o2)c(=O)[nH]c(=O)n1C1CC1	4%	29%	+	u	-1%	-4%
CN1CCN(c2nc(-c3ccncc3)nc3ccccc23)CC1	x	9.3µM*	-21	u	-6%	5%
O=C(Nc1ncccc1O)c1ccc(S(=O)(=O)Nc2ccccc2)cc1	u	0.83µM*	-12	25%	3%	0%
CCOC(=O)c1cccc(NC(=O)Nc2cc(OC)ccc2OC)c1	x	16%	u	16µM*	-2%	-3%
CCC(O)(CC)C(=O)NN(C(=O)Nc1csc2c1CCCC2)c1ccccc1	1.3µM*	1.7µM*	-30	-17%	-2%	3%
O=C(N/N=C/c1cccs1)c1cncc(Br)c1	-5%	u	-28	6%	0%	-1%
CCc1ccc(Cn2ncc3c(C(=O)O)cc(C)nc32)cc1	x	x	-13	-1%	x	x
CCOC(=O)C1CCN(C(=O)c2ccc(C)o2)CC1	x	x	u	6%	x	2%
O=C1c2cccc3cccc(c23)C(=O)N1CCN1CCN(C(=S)Nc2ccccc2)CC1	15µM*	42%	-34	u	-2%	8%
CCC(=O)N1CCN(c2nc(-c3ccc(Cl)cc3)cs2)CC1	-7%	10%	u	u	-3%	-33%
CC(C)CN(C(=O)C1=COCCO1)c1c(N)n(Cc2ccccc2)c(=O)[nH]c1=O	x	x	47	x	x	x
COCCNC(=O)C(c1ccc(F)cc1)N(C(=O)CCC(=O)Nc1nccs1)c1ccc(C)cc1 (stereo not drawn)	32%	u	-32	9%	1%	-1%
CC(=O)Nc1cccc(NC(=O)CSc2cn(CC(=O)N3CCCCCC3)c3ccccc23)c1	x	x	-24	x	0%	x
COc1nc(NCCC2=CCCCC2)nc(OC)n1	u	10µM*	24	-4%	13%	-9%
